In a collection of fitness landscapes (doi:10.1038/s41467-024-54723-y):
Over roughly 18,000 sequences, “TetR repression strength (sort-seq, GFP reporter)” has its median near 0.23; the highest 2% begin near 0.68. The entries come from a sample that favours the highest values as a whole.

These sequences were tested against TetR (class B, Tn10) (UniProt P04483) (assay: TetR repression strength (sort-seq, GFP reporter) (relative to tetO2 = 1); higher = stronger repression). Details: E. coli.
Chain of TetR (class B, Tn10) (P04483 whole entry): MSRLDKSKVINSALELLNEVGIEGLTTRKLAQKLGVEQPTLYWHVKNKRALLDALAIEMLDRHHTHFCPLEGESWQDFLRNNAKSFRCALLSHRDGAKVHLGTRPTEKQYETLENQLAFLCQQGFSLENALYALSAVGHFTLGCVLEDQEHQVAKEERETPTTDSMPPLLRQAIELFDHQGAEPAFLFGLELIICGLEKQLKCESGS
Summary of the method: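 Escherichia coli SIG10-MAX cells carried a low-copy plasmid library in which eight operator positions were randomized between a constitutive promoter and sfGFP, and TetR was expressed constitutively. After 5 h of growth at 37 °C in LB with 50 µg/mL chloramphenicol, 10^6 cells were FACS-sorted into 13 fluorescence bins, and each bin was Illumina-sequenced. Repression strength was the top bin index plus one minus the read-weighted mean bin, divided by the value for the unaltered operator. Across three independent transformations, only library members with ≥30 reads in every replicate and a CV ≤0.5 were averaged.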
With TCCCAATCAGTGGCAGAGA the TetR repression strength was 0.433.
TCCCTTCTAGTTGTTGAGA showed a TetR repression strength of 0.216.
Work on TCCCAGATAGTCGAAGAGA yielded a TetR repression strength of 0.115.
TCCCCCGTAGTAGGAGAGA was tested, and the TetR repression strength was 0.197.
For TCCCTTCCAGTGATAGAGA, the TetR repression strength was 0.668.
For TCCCTCAAAGTGTACGAGA, the TetR repression strength was 0.165.
TCCCATCCAGTGATAGAGA showed a TetR repression strength of 0.626.
TCCCACTGAGTCAGAGAGA gave a TetR repression strength of 0.279.
Work on TCCCCTTAAGTTAATGAGA yielded a TetR repression strength of 0.515.
With TCCCACCTAGTCTGCGAGA the TetR repression strength was 0.302.
Sequence TCCCGGTGAGTCAAAGAGA has a TetR repression strength of 0.338.
TCCCCGACAGTGACCGAGA was tested, and the TetR repression strength was 1.08.
TCCCGTACAGTTGATGAGA was tested, and the TetR repression strength was 0.2.
For TCCCGCGGAGTCACTGAGA, the TetR repression strength was 0.415.
TCCCGGGCAGTTCAAGAGA was tested, and the TetR repression strength was 0.417.
With TCCCCCAGAGTCGACGAGA the TetR repression strength was 0.84.
TCCCGATAAGTGGCCGAGA gave a TetR repression strength of 0.171.
Sequence TCCCTAGGAGTGCTGGAGA has a TetR repression strength of 0.382.
TCCCAATCAGTTTGAGAGA showed a TetR repression strength of 0.144.
With TCCCGGACAGTTTGGGAGA the TetR repression strength was 0.473.
In the case of TCCCCAAAAGTCATGGAGA, the TetR repression strength is reported as 0.
TCCCGCTCAGTGTTAGAGA gave a TetR repression strength of 0.433.
Work on TCCCTACTAGTTACAGAGA yielded a TetR repression strength of 0.0592.
Sequence TCCCTTTGAGTATGCGAGA has a TetR repression strength of 0.127.
Work on TCCCGACCAGTTTCGGAGA yielded a TetR repression strength of 0.0546.
With TCCCCATGAGTAGTCGAGA the TetR repression strength was 1.03.
TCCCCTATAGTACAGGAGA gave a TetR repression strength of 0.792.
For TCCCTGGCAGTTCATGAGA, the TetR repression strength was 0.199.
TCCCAGAAAGTCGGGGAGA showed a TetR repression strength of 0.0115.
TCCCCGCCAGTGACCGAGA was tested, and the TetR repression strength was 0.207.
For TCCCGGCGAGTCGTTGAGA, the TetR repression strength was 0.801.
TCCCATTCAGTCCGCGAGA showed a TetR repression strength of 0.259.
Sequence TCCCGGGCAGTGGGGGAGA has a TetR repression strength of 0.347.
In the case of TCCCCCTGAGTCATTGAGA, the TetR repression strength is reported as 0.526.
With TCCCTGCAAGTTGATGAGA the TetR repression strength was 0.246.
TCCCGTCCAGTGTGTGAGA was tested, and the TetR repression strength was 0.22.
TCCCAATCAGTGAGTGAGA was tested, and the TetR repression strength was 0.701.
With TCCCGAATAGTGAGGGAGA the TetR repression strength was 0.127.
Work on TCCCTTGGAGTATATGAGA yielded a TetR repression strength of 0.119.
In the case of TCCCGGAAAGTAGGCGAGA, the TetR repression strength is reported as 0.0444.
Work on TCCCTCACAGTGATAGAGA yielded a TetR repression strength of 0.513.
TCCCTTCTAGTCTTTGAGA was tested, and the TetR repression strength was 0.693.
Work on TCCCCCTAAGTTATAGAGA yielded a TetR repression strength of 0.525.
TCCCCTGAAGTGGCAGAGA gave a TetR repression strength of 0.204.
TCCCTTTGAGTCGCAGAGA was tested, and the TetR repression strength was 0.386.
TCCCCTGGAGTCCTGGAGA was tested, and the TetR repression strength was 0.439.
Work on TCCCATCTAGTCCGTGAGA yielded a TetR repression strength of 0.174.
TCCCGGATAGTGGGTGAGA gave a TetR repression strength of 0.0875.
TCCCTATCAGTTACGGAGA showed a TetR repression strength of 0.484.
With TCCCGGACAGTCGTCGAGA the TetR repression strength was 0.892.
With TCCCGTCAAGTACCCGAGA the TetR repression strength was 0.325.
TCCCATACAGTTGGAGAGA showed a TetR repression strength of 0.37.
With TCCCGAATAGTCGACGAGA the TetR repression strength was 0.165.
With TCCCTTTCAGTAATAGAGA the TetR repression strength was 0.745.
Work on TCCCAATCAGTGGTAGAGA yielded a TetR repression strength of 0.521.
TCCCCGAGAGTGTGTGAGA gave a TetR repression strength of 0.248.
TCCCGAGGAGTGCTCGAGA showed a TetR repression strength of 0.126.
For TCCCGGAGAGTCGTTGAGA, the TetR repression strength was 0.118.
Work on TCCCGCGGAGTGGTGGAGA yielded a TetR repression strength of 0.155.
For TCCCGAGTAGTAGGGGAGA, the TetR repression strength was 0.0701.
Work on TCCCTTGCAGTGATCGAGA yielded a TetR repression strength of 0.654.
With TCCCGTAAAGTGTGAGAGA the TetR repression strength was 0.0929.
Sequence TCCCTCCGAGTGCAGGAGA has a TetR repression strength of 0.492.
In the case of TCCCTCTCAGTGATAGAGA, the TetR repression strength is reported as 0.866.
With TCCCTGTGAGTGACGGAGA the TetR repression strength was 0.115.
